# According to the supplement of paper PMC10849652:
# About 7,900 targets were measured; listed, in parts, are those with a hit and a random draw of the rest. About 0.6% of all pairs of compound and target were hits. Values without a mark were called inactive.
# How the values were obtained:
# Experiment in all cases: log2 fold change, soluble protein after heating vs DMSO (PISA); higher = thermal stabilisation; K562 cells, 10 uM, 30 min; active = over 0.2 and 3.5 SD of the protein, either way, in both replicates (recomputed)
# [1] = compound: C1=CC=C(C=C1)[C@H](COC2=CC3=C(C=C2)NC(=O)N3)NC(=O)C4=CC=CN(C4=O)CC5=CC(=C(C=C5)F)F
# How it was run: (§1)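 K562 cells (2×10^6 cells/mL) were treated with 10 μM compound for 30 min, and aliquots were heated for 3 min over 48°C-58°C. Pooled aliquots were extracted in PBS with 0.5% NP-40 at 4°C, and the supernatant after 21,000xg for 90 min was measured by TMTpro 16plex LC-MS/MS with channel sums equalised. Reported thermal stability, relative to control samples and from duplicates, is a log2 fold change.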
# [2] = compound: CC1=C(SC2=C1C(=N[C@H](C3=NN=C(N32)C)CC(=O)N)C4=CC=C(C=C4)Cl)C
# How it was run: as §1
# [3] = compound: CC1=C2C(=CC=C1)N=C(N(C2=O)C3=CC=CC=C3C)CN4C=NC5=C(N=CN=C54)N
# How it was run: as §1
# [4] = compound: Cc1sc2c(c1C)C(c1ccc(Cl)cc1)=N[C@@H](CC(=O)OC(C)(C)C)c1nnc(C)n1-2
# How it was run: as §1
# [5] = compound: c1ccc([C@@H]2C[C@H]2NC2CCNCC2)cc1
# How it was run: as §1
# Sequence of UniProt Q9ULP9 (Q9ULP9 whole entry, looked up): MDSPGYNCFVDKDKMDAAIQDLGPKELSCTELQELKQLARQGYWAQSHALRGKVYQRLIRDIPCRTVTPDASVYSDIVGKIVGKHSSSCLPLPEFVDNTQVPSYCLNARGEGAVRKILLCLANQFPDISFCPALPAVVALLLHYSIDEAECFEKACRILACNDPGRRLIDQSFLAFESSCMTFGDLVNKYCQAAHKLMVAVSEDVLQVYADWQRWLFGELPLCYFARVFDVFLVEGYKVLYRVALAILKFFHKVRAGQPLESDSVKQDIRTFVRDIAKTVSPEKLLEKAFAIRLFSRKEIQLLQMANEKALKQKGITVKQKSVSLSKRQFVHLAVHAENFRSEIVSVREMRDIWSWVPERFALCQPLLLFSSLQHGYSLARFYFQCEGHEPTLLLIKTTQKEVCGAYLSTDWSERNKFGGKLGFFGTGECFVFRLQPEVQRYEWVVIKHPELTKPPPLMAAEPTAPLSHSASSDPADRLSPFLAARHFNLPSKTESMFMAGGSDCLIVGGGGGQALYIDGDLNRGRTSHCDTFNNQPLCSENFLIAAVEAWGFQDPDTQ
# Sequence of UniProt P02786 (P02786 whole entry, looked up): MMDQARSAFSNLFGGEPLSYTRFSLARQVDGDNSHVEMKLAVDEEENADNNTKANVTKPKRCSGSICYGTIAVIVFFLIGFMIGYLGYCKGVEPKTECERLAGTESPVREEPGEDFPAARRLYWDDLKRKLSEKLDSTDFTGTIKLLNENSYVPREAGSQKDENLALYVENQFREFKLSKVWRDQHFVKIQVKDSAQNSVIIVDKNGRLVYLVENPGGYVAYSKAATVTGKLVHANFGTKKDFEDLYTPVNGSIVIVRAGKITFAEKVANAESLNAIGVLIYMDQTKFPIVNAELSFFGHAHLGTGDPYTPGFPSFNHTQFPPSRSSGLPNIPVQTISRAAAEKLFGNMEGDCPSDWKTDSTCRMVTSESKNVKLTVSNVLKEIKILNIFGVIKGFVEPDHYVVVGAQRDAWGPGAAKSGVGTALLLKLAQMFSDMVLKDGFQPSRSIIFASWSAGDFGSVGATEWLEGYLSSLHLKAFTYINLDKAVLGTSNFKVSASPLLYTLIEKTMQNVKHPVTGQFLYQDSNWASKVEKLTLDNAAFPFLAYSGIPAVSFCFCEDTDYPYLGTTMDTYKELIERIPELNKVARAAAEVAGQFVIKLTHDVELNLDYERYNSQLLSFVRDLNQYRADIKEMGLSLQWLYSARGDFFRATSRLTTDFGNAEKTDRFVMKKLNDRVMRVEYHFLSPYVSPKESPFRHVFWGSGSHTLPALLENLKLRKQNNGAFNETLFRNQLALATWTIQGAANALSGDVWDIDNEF
# Sequence of UniProt Q8TC07 (Q8TC07 whole entry, looked up): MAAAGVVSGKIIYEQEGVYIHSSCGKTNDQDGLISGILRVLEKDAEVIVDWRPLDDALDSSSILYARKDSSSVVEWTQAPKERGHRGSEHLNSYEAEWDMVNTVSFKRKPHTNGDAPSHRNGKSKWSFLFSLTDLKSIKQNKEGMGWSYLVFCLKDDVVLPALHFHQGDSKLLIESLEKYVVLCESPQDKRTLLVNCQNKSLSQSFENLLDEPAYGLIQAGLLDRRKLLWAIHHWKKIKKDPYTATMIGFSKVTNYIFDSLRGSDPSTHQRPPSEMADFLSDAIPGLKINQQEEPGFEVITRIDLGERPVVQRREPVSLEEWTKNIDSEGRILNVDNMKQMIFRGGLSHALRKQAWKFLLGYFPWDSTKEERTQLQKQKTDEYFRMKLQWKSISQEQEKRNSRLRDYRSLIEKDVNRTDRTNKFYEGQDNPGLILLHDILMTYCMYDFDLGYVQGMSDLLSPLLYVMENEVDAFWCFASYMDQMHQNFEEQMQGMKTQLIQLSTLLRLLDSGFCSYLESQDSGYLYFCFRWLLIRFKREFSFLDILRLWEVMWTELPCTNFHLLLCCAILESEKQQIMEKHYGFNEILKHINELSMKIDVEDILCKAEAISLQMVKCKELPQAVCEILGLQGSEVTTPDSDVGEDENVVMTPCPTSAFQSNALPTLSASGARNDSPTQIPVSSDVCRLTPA
# Sequence of UniProt Q9BW92 (Q9BW92 whole entry, looked up): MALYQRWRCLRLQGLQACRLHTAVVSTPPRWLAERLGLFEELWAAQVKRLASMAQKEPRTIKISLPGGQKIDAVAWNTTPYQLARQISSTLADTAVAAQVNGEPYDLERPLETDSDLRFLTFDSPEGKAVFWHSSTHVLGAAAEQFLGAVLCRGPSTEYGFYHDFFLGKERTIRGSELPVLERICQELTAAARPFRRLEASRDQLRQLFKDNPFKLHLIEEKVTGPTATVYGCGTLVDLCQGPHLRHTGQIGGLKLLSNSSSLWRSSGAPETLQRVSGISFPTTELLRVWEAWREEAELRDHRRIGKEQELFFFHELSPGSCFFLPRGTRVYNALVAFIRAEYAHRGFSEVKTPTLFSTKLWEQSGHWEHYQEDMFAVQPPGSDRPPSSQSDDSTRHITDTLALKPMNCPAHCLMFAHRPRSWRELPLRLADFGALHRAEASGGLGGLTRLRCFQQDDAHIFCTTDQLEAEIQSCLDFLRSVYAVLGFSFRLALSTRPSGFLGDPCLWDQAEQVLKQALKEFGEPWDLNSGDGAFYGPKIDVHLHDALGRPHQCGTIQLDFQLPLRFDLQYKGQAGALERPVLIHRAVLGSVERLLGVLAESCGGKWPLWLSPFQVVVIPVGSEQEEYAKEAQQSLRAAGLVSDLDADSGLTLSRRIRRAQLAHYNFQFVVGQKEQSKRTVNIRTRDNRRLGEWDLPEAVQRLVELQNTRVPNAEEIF
# Sequence of UniProt O15400 (O15400 whole entry, looked up): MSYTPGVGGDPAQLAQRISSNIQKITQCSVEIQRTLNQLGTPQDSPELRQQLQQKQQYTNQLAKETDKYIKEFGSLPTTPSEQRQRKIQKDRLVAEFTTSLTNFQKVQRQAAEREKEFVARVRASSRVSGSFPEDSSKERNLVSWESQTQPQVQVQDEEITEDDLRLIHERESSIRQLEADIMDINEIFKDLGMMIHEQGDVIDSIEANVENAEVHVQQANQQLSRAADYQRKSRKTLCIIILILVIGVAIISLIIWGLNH
# Sequence of UniProt Q8TCT7 (Q8TCT7 whole entry, looked up): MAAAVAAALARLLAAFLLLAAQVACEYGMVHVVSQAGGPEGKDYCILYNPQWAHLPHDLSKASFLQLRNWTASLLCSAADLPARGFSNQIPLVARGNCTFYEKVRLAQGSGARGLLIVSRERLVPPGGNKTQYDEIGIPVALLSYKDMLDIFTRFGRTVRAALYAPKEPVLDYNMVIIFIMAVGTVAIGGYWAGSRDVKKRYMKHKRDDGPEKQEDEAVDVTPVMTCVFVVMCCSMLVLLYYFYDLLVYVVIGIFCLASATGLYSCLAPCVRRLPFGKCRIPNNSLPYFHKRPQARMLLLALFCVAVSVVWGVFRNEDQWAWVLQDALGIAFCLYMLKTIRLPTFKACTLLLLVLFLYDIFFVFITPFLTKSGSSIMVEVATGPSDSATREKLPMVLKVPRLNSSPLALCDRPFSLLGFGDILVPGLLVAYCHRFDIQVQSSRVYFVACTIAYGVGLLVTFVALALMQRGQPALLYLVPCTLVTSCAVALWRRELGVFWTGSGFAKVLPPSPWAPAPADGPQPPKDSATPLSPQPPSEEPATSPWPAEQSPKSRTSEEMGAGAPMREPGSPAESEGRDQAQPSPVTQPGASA
# Sequence of UniProt O75494 (O75494 whole entry, looked up): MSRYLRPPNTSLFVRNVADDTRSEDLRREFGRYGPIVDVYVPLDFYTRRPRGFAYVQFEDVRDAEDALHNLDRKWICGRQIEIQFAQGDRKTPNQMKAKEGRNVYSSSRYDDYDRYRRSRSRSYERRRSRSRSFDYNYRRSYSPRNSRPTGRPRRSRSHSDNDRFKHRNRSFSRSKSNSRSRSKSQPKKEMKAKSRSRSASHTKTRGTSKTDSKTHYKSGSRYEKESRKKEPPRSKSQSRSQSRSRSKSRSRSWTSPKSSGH
# Sequence of UniProt Q9NZD8 (Q9NZD8 whole entry, looked up): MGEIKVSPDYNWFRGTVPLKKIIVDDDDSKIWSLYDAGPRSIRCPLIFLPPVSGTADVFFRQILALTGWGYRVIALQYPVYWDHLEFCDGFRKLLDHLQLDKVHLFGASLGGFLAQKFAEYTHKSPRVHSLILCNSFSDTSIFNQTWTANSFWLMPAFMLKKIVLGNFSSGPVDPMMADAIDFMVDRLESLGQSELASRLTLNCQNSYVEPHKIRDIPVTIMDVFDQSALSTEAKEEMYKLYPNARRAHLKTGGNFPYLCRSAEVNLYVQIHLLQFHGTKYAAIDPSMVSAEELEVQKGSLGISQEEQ
# Sequence of UniProt Q8WU79 (Q8WU79 whole entry, looked up): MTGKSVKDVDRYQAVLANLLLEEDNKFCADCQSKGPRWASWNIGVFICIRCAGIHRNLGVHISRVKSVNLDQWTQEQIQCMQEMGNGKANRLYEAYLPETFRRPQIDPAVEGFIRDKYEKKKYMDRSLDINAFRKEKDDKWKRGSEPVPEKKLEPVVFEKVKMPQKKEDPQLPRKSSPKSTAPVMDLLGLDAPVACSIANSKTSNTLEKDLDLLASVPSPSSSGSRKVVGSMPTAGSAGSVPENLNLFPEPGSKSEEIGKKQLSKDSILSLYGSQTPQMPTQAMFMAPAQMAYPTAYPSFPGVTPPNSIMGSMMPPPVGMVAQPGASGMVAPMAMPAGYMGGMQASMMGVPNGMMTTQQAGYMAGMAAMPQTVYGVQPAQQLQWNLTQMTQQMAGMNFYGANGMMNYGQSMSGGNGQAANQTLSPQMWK
# Sequence of UniProt P84103 (P84103 whole entry, looked up): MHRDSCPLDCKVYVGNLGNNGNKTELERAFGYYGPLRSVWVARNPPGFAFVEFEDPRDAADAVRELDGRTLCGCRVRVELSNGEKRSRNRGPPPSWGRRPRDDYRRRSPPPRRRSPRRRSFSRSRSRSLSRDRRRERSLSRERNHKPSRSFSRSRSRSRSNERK
Target,log2 fold change [1],log2 fold change [2],log2 fold change [3],log2 fold change [4],log2 fold change [5]
TBC1D15 isoform 3 (UniProt Q8TC07),-0.072,0.013,0.045,0.005,-0.019
SYNE1 (UniProt Q8NF91),-0.009,0.24,0.223,-0.018,-0.052
TBCD (UniProt Q9BTW9),-0.028,0.03,0.101,-0.004,-0.03
SPECC1 (UniProt Q5M775),-0.017,-0.087,0.105,-0.012,0.037
SPTBN1 (UniProt Q01082),-0.002,-0.033,0.078,0.027,0.013
SPART (UniProt Q8N0X7),-0.028,0.043,0.065,0.018,-0.002
SMARCE1 (UniProt Q969G3),-0.156,-0.002,0.338,0.111,-0.051
TAOK1 (UniProt Q7L7X3),0.057,0.095,0.041,0.012,0.002
SP100 isoform 4 (UniProt P23497),-0.006,-0.015,-0.047,0,0.024
STAT3 (UniProt P40763),-0.033,0.034,0.1,0.024,-0.006
TARS2 (UniProt Q9BW92),-0.018,0.025,0.101,-0.019,-0.023
SNX15 (UniProt Q9NRS6),0.065,-0.032,0.141,0.279,-0.081
SLK isoform 2 (UniProt Q9H2G2),0.016,0.034,0.042,0.021,-0.005
TGFBRAP1 (UniProt Q8WUH2),-0.021,0.03,0.075,-0.105,-0.004
STARD9 (UniProt Q9P2P6),-0.073,0.147,-0.072,0.042,-0.087
TLK1 (UniProt Q9UKI8),0.007,0.036,0.036,-0.036,0.018
SYK (UniProt P43405),0.21,-0.221,-0.041,0.132,-0.105
SLC25A38 (UniProt Q96DW6),0.014,0.034,-0.035,-0.035,0.014
TBRG4 (UniProt Q969Z0),-0.106,0.022,0.077,-0.049,-0.017
SLC35F6 (UniProt Q8N357),-0.034,-0.045,0.064,-0.057,0.067
TBC1D24 (UniProt Q9ULP9),-0.108,0.152,0.02,-0.029,-0.061
TK1 (UniProt P04183),0.002,-0.008,-0.011,-0.019,0.008
TENT5C (UniProt Q5VWP2),0.017,0.25,0.122,0.116,-0.35
SRSF3 (UniProt P84103),0.099,-0.18,-0.159,0.152,0.055
SRCAP (UniProt Q6ZRS2),0.074,0.013,0.101,-0.005,-0.136
STK11IP (UniProt Q8N1F8),0.035,0.026,-0.02,0.05,-0.048
SUCLA2 (UniProt Q9P2R7),-0.029,0.07,0.113,-0.017,-0.044

Target,log2 fold change [1],log2 fold change [2],log2 fold change [3],log2 fold change [4],log2 fold change [5]
SLC30A7 (UniProt Q8NEW0),-0.033,0.052,-0.049,0.039,-0.011
TFRC (UniProt P02786),0.058,0.032,0.008,0.011,0.021
SOAT1 (UniProt P35610),-0.023,0.037,0.071,0.802 (active),0.001
SURF2 (UniProt Q15527),0.056,-0.018,0.033,-0.047,-0.044
SRP68 (UniProt Q9UHB9),-0.041,0.022,0.039,0.092,-0.029
SUCLG1 (UniProt P53597),0.004,0.073,0.042,-0.021,-0.041
STX7 (UniProt O15400),0.023,0.01,0.027,-0.011,-0.011
SNX11 (UniProt Q9Y5W9),0.004,0.063,0.108,0.057,-0.027
SNW1 (UniProt Q13573),0.03,0.015,-0.036,0.055,-0.035
TIMM29 (UniProt Q9BSF4),-0.034,0.114,-0.026,-0.006,0.031
SQSTM1 (UniProt Q13501),0,0.097,-0.128,0.096,0.012
TIMM44 (UniProt O43615),-0.099,0.043,0.088,0.008,-0.017
SPG21 (UniProt Q9NZD8),-0.128,-0.035,0.031,-0.062,-0.02
TCOF1 isoform 4 (UniProt Q13428),0.016,0.006,0.018,0.033,0.042
SPTBN4 (UniProt Q9H254),-0.058,-0.083,0.148,0.014,-0.001
STAM2 (UniProt O75886),-0.015,0.005,0.014,0.016,-0.001
SNX2 (UniProt O60749),-0.015,0.069,0.066,-0.026,-0.079
SMARCAD1 isoform 2 (UniProt Q9H4L7),-0.029,0.071,0.214,-0.129,0.004
SMPD4 isoform 4 (UniProt Q9NXE4),-0.094,0.031,0.043,-0.034,-0.104
TFR2 (UniProt Q9UP52),0.01,0.018,0.004,0.007,0.026
SPPL2B (UniProt Q8TCT7),0.039,0.132,0.049,0.024,-0.022
SRSF10 (UniProt O75494),0.001,-0.475,-0.187,0.249,0.17
SMAP2 (UniProt Q8WU79),-0.041,0.013,0.086,0.001,0.011
SNX5 (UniProt Q9Y5X3),-0.016,0.045,0.014,0.04,-0.071
SLC25A39 (UniProt Q9BZJ4),0.031,-0.166,0.149,0.09,0.019
SNUPN (UniProt O95149),-0.027,0.051,0.067,0.03,0.021
